Shiga inhibitor – inhibitors of Shiga toxin in Vero cells | Vero cells, Shiga toxin protein synthesis inhibition reporter | inhibition, % at 38.7 µM | 290,000 compounds, 9.2% hits | AID 2315; in the data active = inhibition mostly above about 28%, no sharp cut-off; inactive = mostly below about 43%; note: 0% is about no effect
RE007 growth inh – less growth of the S. pombe RE007 Vpr strain; S. pombe RE007 Vpr strain, BacTiter-Glo ATP luminescence, 24 h; Potency, µM (titrated, usually from 92.2 µM), inactives show top-dose activity change, negative = less growth, usual class: inhibitors; 360,000 compounds, 0.21% hits; AID 651644; active = well fitted falling curve with a large enough effect; inconclusive = small, poorly fitted or top-dose-only effect; inactive = no such curve, though single readings can be large or run the other way; note: potency is the fitted concentration of half-maximal effect; % is set by controls: 0 for no effect and ±100 for the full control effect; nearly all actives have a fitted effect of over 50% in size
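Fission yeast RE007 carrying one integrated HIV-1 vpr copy, seeded at OD 0.01 in PMG+AL medium with 23 nL pinned compound. Grown 24 h at 30 degrees; viability read by BacTiter-Glo luminescence after 5 min.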
TbPYK inhibitor – inhibitors of Trypanosoma brucei pyruvate kinase; 410,000 compounds, 0.12% hits; AID 624173; Q57TT1; TbPYK enzyme, Kinase-Glo Plus ATP luminescence, 45 min; Potency, µM (highest dose often 76.8 µM), for the others: at the highest dose activity, negative = inhibition, usual class: inhibitors; note: potency is the fitted concentration of half-maximal effect; % is set by controls: 0 for no effect and ±100 for the full control effect; nearly all actives have a fitted effect of over 50% in size
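Luminescence from Kinase-Glo Plus, added after a 45-minute room-temperature reaction, served as the end-point read-out. The enzyme and substrate were preincubated with compound before ADP (130 uM final) initiated turnover. Concentration-effect curves came from normalized qHTS data.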
LmPK inhibitor – LmPK (Leishmania mexicana) enzyme inhibition; 290,000 compounds, 0.37% hits; Potency, µM (doses to about 57.5 µM), for inactives: top-dose activity change, negative = inhibition, usual class: inhibitors; purified LmPK, Kinase-Glo ATP luminescence, 1 h; Q27686; note: potency is the fitted concentration of half-maximal effect; % is set by controls: 0 for no effect and ±100 for the full control effect
Target sequence (Q27686 whole entry, looked up): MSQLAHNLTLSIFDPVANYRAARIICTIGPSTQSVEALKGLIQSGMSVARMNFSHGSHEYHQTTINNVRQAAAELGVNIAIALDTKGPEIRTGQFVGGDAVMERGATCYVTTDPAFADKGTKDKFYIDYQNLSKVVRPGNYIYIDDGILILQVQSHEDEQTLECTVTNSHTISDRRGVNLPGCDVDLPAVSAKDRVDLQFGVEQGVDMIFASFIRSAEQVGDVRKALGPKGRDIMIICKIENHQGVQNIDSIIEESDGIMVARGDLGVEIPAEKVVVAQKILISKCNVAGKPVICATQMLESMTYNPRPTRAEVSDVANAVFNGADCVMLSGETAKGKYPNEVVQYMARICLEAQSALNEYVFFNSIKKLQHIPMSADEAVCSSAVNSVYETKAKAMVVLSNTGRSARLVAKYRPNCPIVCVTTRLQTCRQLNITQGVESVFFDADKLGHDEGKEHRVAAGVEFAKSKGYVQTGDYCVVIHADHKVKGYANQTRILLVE
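Kinase-Glo luminescence read after 1 h RT reaction of 0.1 nM LmPK with 0.5 mM PEP and 0.1 mM ADP. Activity scaled between uninhibited and enzyme-free controls.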
CHX counter – counter-screen for Shiga toxin inhibitors: cycloheximide protein synthesis inhibition | cell reporter, cycloheximide protein synthesis inhibition counterscreen | max response, % | 300,000 compounds, 12% hits | AID 2314; in the data active = max response mostly above about 13%, no sharp cut-off; inactive = mostly below about 14%; note: read at 38.3 µM for the half of the compounds with a filed dose; 0% is about no effect
FBPA Giardia inh – blocks Giardia fructose-bisphosphate aldolase activity. A8B2U2. purified Giardia FBPA. Potency, µM (doses to about 59.6 µM), without a hit: at the top dose activity, negative = inhibition, hits mostly inhibitors. 290,000 compounds, 0.71% hits; note: potency is the fitted concentration of half-maximal effect; % is set by controls: 0 for no effect and ±100 for the full control effect; nearly all actives have a fitted effect of over 55% in size
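Giardia FBPA (40 nM reagent) was preincubated 10 min at RT with compound (up to 57.5 uM final), then substrate plus GAPDH/TPI/NAD/arsenate coupling system with diaphorase/resazurin was added; resorufin fluorescence (525/598 nm) was read after 20 min.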
* hit, by the source's call; u = inconclusive; x = not tested or not shown; [ ] = dose if it differs, or a comment. The full list was thinned out, with hits kept by preference. Unless noted, calls come from the whole dose curve; as a rule, active = well fitted curve in the direction sought with a large enough effect; inconclusive = small, poorly fitted or top-dose-only effect, or another doubt; inactive = no such curve, though single readings can be large; an effect the other way counts as inactive or inconclusive.

SMILES	Shiga inhibitor	RE007 growth inh	TbPYK inhibitor	LmPK inhibitor	CHX counter	FBPA Giardia inh
Cc1cc(-c2csc(NC(=O)c3ccc(=O)[nH]c3)n2)c(C)n1Cc1ccccc1	-10.7	7.7%	1.8%	0.5%	3.0	-18.1%
CCN1C(=O)[C@H]2[C@H]3[C@H](O)[C@H](O)C/C(=N/OC[C@@H](O)[C@H]4O[C@H]5OC(C)(C)O[C@H]5[C@@H]4O)[C@@H]3CC[C@@H]2C1=O	x	x	x	x	x	0.1%[12.9 µM]
COc1ccc(CN2CCN(C3CCC3)CC2CCO)c(C)c1C (centres undefined)	-10.0	-5.4%	-4.2%	6.4%	-1.5	1.0%
COc1ccc(CCNC(=O)C2Cc3ccccc3C(=O)O2)cc1 (centres undefined)	-12.4	-1.4%	3.0%	-0.9%	15.1	9.7%
Cc1cccc(-c2nsc(SCC(=O)N3CCCC3)n2)c1	117.4*	-15.1%	-6.9%	-20.2%	35.6*	3.0%
C=C1C(=O)O[C@H]2C[C@]3(C)C([C@@H](OC(=O)/C(C)=C/C)[C@H]12)[C@](C)(O)CC[C@H]3O (some centres undefined)	34.0	10.3%	-4.6%	3.7%	30.2*	13.3%
Cc1ccsc1/C=N/NC(=O)c1ccc(Cn2cc(Br)cn2)o1	36.6	-8.1%	1.2%	1.7%	13.0	1.8%
FC(F)(F)c1nc2nccnc2[nH]1	x	-3.4%	-0.2%	x	x	x
C=CC(C)(C)c1c2c(c(O)c3c(=O)c4ccc(O)c(O)c4oc13)C=CC(C)(C)O2	x	x	x	x	x	-24.0%
CCC(C)c1ccc(NC(=S)Nc2ccc(OC)cc2)cc1 (centres undefined)	-1.4	-5.8%	13.8%	-2.4%	15.0	-0.1%
Cn1nnc2cc(NC(=O)Nc3ccccc3F)ccc21	x	-13.6%	-3.1%	x	x	x
Cc1ccc(C)c(CN2C(=O)c3ccccc3S(=O)(=O)c3ccc(C(=O)N4CCN(c5ccccn5)CC4)cc32)c1	x	x	-5.5%	x	x	x
COc1cc(/C=C/C(=O)OCC(=O)N2CCCCCC2)cc(OC)c1OC	x	-7.7%	0.3%	x	x	x
N#CCc1ccc(NC(=O)/C=C/c2ccc([N+](=O)[O-])o2)cc1	56.3*	7.3%	1.6%	8.3%	36.6*	u
CCOc1ccccc1NC(=O)CCS(=O)(=O)c1cccc2nonc12	-16.6	8.2%	-1.1%	-0.5%	-2.4	-0.2%
Cc1cc(C)c2c(=O)c3c(oc2c1)C(=O)N(CCCOC(C)C)C3c1ccccc1F (centres undefined)	x	x	1.0%	x	x	x
O=C(/C(=C(/[O-])c1ccccc1)[n+]1ccccc1)c1ccc([N+](=O)[O-])cc1	0.4	-15.4%	-5.2%	2.7%	4.8	-8.9%
CN(C)C(=O)c1cc(C(=O)c2ccc(C(F)(F)F)cc2)c[nH]1	21.1	-6.3%	2.5%	5.5%	15.6*	-2.8%
Cn1c(=O)n(CCOc2ccc([N+](=O)[O-])cc2)c2ccccc21	67.5*	-1.3%	-5.4%	1.6%	26.2*	-6.5%
COc1ccc(NC(=O)c2ccc(Cn3cc(Cl)cn3)cc2)cc1	-3.7	-2.4%	1.4%	-4.3%	-4.6	-1.4%
Cn1c(SCc2ccccc2F)nnc1-c1ccccn1	108.8*	16.7%	8.3%	-2.5%	43.9*	-0.5%
Cc1ccc(-c2ccc(C(=O)O)c(C)n2)cc1	-4.8	39.2%	0.4%	-12.3%	-2.6	7.5%
Cc1nc(C)n(CC(=O)N2CCCC(C(=O)c3cccc4ccccc34)C2)n1 (centres undefined)	23.8	-5.1%	-5.7%	-1.3%	14.4*	1.3%
Cc1ccc(OCCSc2cc(C)nc(N)n2)cc1	29.6	-27.5%	2.5%	0.7%	15.8	1.1%
Cc1cc(NC(=O)C(C)(C)C)no1	-3.6	-10.5%	4.1%	0.3%	-1.1	0.4%
Cc1ccc(NC(=O)c2ccc([N+](=O)[O-])o2)cc1C	107.9*	u	-0.4%	-14.7%	41.3*	-23.9%
O=c1cc(-c2ccccc2)nc2cc(-c3ccco3)[nH]n12	44.2	19.0%	-5.2%	-1.4%	17.6*	-15.7%
O=C(Nc1ccccc1C(F)(F)F)c1cc(-c2ccccc2O)on1	82.6*	-13.8%	-7.2%	0.5%	37.0*	1.0%

High-throughput results from PubChem BioAssay.
